Compounds with a hit are over-represented: about 21% of the library has one in this group of screens.
TDP1 cell noCPT – qHTS for Inhibitors of human tyrosyl-DNA phosphodiesterase 1 (TDP1): qHTS in cells in absence of CPT | DT40 Tdp1-/- hTDP1 cells, no CPT, ATP luminescence, 48 h | Potency, µM (titrated, usually from 46.2 µM), for inactives: at the top dose activity change, negative = growth inhibition, actives largely listed as inhibitors | hit rate 15% among 420,000 | AID 686978, 2013; also: potency is read from the fitted curve at half-maximal effect; nearly all actives have a fitted effect of over 55% in size
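Camptothecin absent (DMSO only). Human TDP1-complemented DT40 knockout cells, 400 cells/well, 37 °C for minimum 48 hr; ATP measured via CellTiter-Glo, 30 min dark incubation, luminescence.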
DT40 TDP1 CPT – growth inhibition of DT40 Tdp1-/-;hTDP1 cells with camptothecin (screen for TDP1 inhibitors); chicken DT40 Tdp1-/-;hTDP1 cells + 20 nM CPT, ATP luminescence, 48 h; Potency, µM (highest dose often 46.2 µM), for inactives: top-dose activity change, negative = growth inhibition, hits mostly inhibitors; hit rate 12% among 420,000; AID 686979; also: potency is read from the fitted curve at half-maximal effect; nearly all actives have a fitted effect of over 55% in size
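Cell growth measured by CellTiter-Glo luminescence after a minimum 48 h, 37 C compound exposure with 20 nM CPT in Tdp1-knockout DT40 cells stably expressing hTDP1, seeded 400/well; qHTS titration format.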
ELG1 DNA repair – ELG1-dependent DNA repair inhibition. HEK293T ELG1-luciferase reporter, luminescence, 16 h; DNA damage induced by 5-fluorouridine. hit rate 2.3% among 330,000. AID 504467. Potency, µM (titrated, usually from 46.1 µM), for the others: top-dose activity change, negative = inhibition, actives largely listed as inhibitors; also: potency is read from the fitted curve at half-maximal effect; nearly all actives have a fitted effect of over 55% in size
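DMSO vehicle served as the neutral condition. Each well held 2,000 cells given 5-fluorouridine plus compound; after 16 hr at 37 °C/5% CO2, ONE-Glo was added and luciferase measured 30 min later.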
IL1B secr inh – blocks inflammasome-driven IL-1 beta release | THP-1 LPS/ATP IL-1B secretion, AlphaLISA, 16 h; active compounds read low | hit rate 4.7% among 360,000 | AID 743279 | activity change, % at 57.5 µM; in the data active = activity change below about -50%; inconclusive = mostly about -30% to -49%
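THP-1 cells pretreated 1 hr with compounds (up to 57.5 uM final), then stimulated with LPS (250 ng/mL final) plus ATP (1.25 mM final); secreted IL-1B measured by AlphaLISA after 16 hr, decreased signal indicating inhibition.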
Gal4-VP16 FLuc – Gal4-VP16 reporter inhibition counter-screen. Drosophila S2 Gal4-VP16 UAS-luciferase, luminescence, 20 h. hit rate 3.5% among 310,000. AID 2546. Potency, µM (highest dose often 53.6 µM), inactives show top-dose activity, negative = inhibition, usual class: inhibitors;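 also: Gal4-VP16 expression switched on by copper sulfate through the metallothionein promoter; potency is read from the fitted curve at half-maximal effect; nearly all actives have a fitted effect of over 50% in size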
RORgamma inh – ROR gamma (mouse) transcription inhibition; Drosophila S2 Gal4-RORgamma UAS-luciferase reporter, 20 h; hit rate 5.4% among 310,000; Potency, µM (series often up to 53.6 µM), inactives show at the top dose activity change, negative = inhibition, actives largely listed as inhibitors; AID 2551; P51450; also: potency is read from the fitted curve at half-maximal effect; nearly all actives have a fitted effect of over 60% in size
Target sequence (P51450 whole entry, looked up, the tested form may be a part): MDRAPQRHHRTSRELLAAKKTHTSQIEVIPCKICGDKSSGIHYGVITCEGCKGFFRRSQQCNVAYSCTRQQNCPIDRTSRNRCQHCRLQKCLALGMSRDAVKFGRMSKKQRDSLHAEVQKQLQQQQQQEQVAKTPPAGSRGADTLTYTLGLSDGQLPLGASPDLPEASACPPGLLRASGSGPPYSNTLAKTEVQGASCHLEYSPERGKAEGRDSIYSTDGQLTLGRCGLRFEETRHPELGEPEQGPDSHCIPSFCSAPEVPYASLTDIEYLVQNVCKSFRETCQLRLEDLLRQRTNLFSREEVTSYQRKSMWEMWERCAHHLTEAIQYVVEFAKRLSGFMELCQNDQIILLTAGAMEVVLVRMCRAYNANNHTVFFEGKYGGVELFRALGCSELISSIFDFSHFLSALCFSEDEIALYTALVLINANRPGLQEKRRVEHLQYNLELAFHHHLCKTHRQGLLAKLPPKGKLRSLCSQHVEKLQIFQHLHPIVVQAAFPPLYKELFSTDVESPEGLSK
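Drosophila Schneider cells stably carrying a metallothionein-driven Gal4 DBD–ROR gamma fusion and a UAS-Photinus luciferase reporter were exposed to compound for 1 hr, then induced with copper sulfate (700 uM final) for 20 hr at ambient temperature before luminescence reading.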
Starred values were filed as active, the others as inactive. Unless noted, calls follow the shape of the dose curve; as a rule, active = well fitted curve in the direction sought with a large enough effect; inconclusive = small, poorly fitted or top-dose-only effect, or another doubt; inactive = no such curve, though single readings can be large; an effect the other way counts as inactive or inconclusive. % is scaled to controls: 0 for no effect and ±100 for the full control effect.

For CC(=O)NCC(=O)N(C)C(C(=O)Nc1ccc(C(C)C)cc1)c1ccccc1 (stereo unspecified) the results were TDP1 cell noCPT 2%, DT40 TDP1 CPT -19%, ELG1 DNA repair 13%, IL1B secr inh -11, Gal4-VP16 FLuc 12% and RORgamma inh 22%.
`CCOC(=O)c1ccc(NC(=S)NCC(O)c2ccccc2)cc1` (stereo unspecified) gave TDP1 cell noCPT 18µM*, DT40 TDP1 CPT inconclusive, ELG1 DNA repair 4%, IL1B secr inh 8, Gal4-VP16 FLuc 7% and RORgamma inh 4%.
For O=C1CC2(CCN(C(=O)c3ccccc3[N+](=O)[O-])CC2)Oc2ccccc21 the results were TDP1 cell noCPT inconclusive, DT40 TDP1 CPT inconclusive, ELG1 DNA repair -4% and IL1B secr inh -6.
O=C(c1cccc(S(=O)(=O)NCc2ccccc2)c1)N1CCN(c2ccccc2)CC1 was read as TDP1 cell noCPT 5.2µM*, DT40 TDP1 CPT 6.5µM*, ELG1 DNA repair inconclusive and IL1B secr inh 27.
CCCc1nc2ccc(Cl)cn2c1Cc1ccccc1 was read as TDP1 cell noCPT 4.1µM*, DT40 TDP1 CPT 6.5µM* and IL1B secr inh 21.
Screening Cc1ccccc1C1NC(=O)c2ccccc2O1 (stereo unspecified) returned TDP1 cell noCPT -26%, DT40 TDP1 CPT 2%, ELG1 DNA repair 1%, IL1B secr inh -13, Gal4-VP16 FLuc 10% and RORgamma inh 82%.
CN(Cc1ccccc1)c1nc(N)nc(Cl)c1C=O was read as TDP1 cell noCPT inconclusive, DT40 TDP1 CPT -26%, ELG1 DNA repair 2%, IL1B secr inh -106*, Gal4-VP16 FLuc 20% and RORgamma inh 4%.
`Cc1snc(SCc2cccc(Cl)c2)c1C#N` gave TDP1 cell noCPT -23%, DT40 TDP1 CPT 19%, ELG1 DNA repair 1%, IL1B secr inh -3, Gal4-VP16 FLuc -5% and RORgamma inh 22%.
`O=C(CNC(=O)c1ccco1)N=Nc1c(O)n(CCc2ccccc2)c2ccccc12` gave TDP1 cell noCPT 3.7µM*, DT40 TDP1 CPT 5.2µM*, ELG1 DNA repair -6%, IL1B secr inh 128, Gal4-VP16 FLuc -4% and RORgamma inh 0%.
O=C(NCC(c1ccco1)S(=O)(=O)c1cccs1)c1ccc(F)c(F)c1 (stereo unspecified) was read as TDP1 cell noCPT 16µM* and DT40 TDP1 CPT 13µM*.
Cc1c(CCC(=O)NCCc2ccccc2)c(=O)oc2c(C)c(O)ccc12 was read as TDP1 cell noCPT -2% and DT40 TDP1 CPT -7%.
`FC(F)(F)c1cccc(Cc2noc(CN3C[C@@H]4CCC[C@H]3C4)n2)c1` gave TDP1 cell noCPT -27%, DT40 TDP1 CPT -18%, ELG1 DNA repair -3%, IL1B secr inh -19, Gal4-VP16 FLuc 8% and RORgamma inh 11%.
`O=S(=O)(NCCSc1nc2ccccc2o1)c1ccccc1` gave TDP1 cell noCPT 16µM*, DT40 TDP1 CPT 16µM*, ELG1 DNA repair -24%, IL1B secr inh 0, Gal4-VP16 FLuc 13% and RORgamma inh inconclusive.
Screening O=C(Nc1ccc2oc(=O)ccc2c1)c1ccc(-c2cccc(Cl)c2)o1 returned TDP1 cell noCPT inconclusive, DT40 TDP1 CPT 8.2µM*, ELG1 DNA repair 29%, IL1B secr inh -27, Gal4-VP16 FLuc 0% and RORgamma inh 13%.
For CCc1nc2c(OCc3ccc(C(=O)N(C)C)cc3)cccn2c1N(C)C(=O)Nc1ccccc1OC the results were TDP1 cell noCPT inconclusive, DT40 TDP1 CPT inconclusive and IL1B secr inh -5.
COCCCNCCC(CCC(C)C)c1ccc2c(c1)OCO2 (stereo unspecified) was read as TDP1 cell noCPT 21µM*, DT40 TDP1 CPT inconclusive, ELG1 DNA repair inconclusive, IL1B secr inh -70*, Gal4-VP16 FLuc 1% and RORgamma inh -3%.
`Cc1c(Cl)cccc1NC(=O)Nc1c[nH]c(=O)[nH]c1=O` gave TDP1 cell noCPT -1% and DT40 TDP1 CPT -3%.

High-throughput results as filed in PubChem BioAssay.
